# From PubChem BioAssay (NCI)
# About 79,000 compounds went through this panel and 15% of them were active in at least one assay; those are over-represented in the sample as a whole. A number with no mark means an inactive call. Activity calls are given as the source filed them. Rule as the data show it: active = growth inhibition above about 70%; inactive = the rest.
# What was measured:
# [1] = NCI Yeast Anticancer Drug Screen. Data for the rad52 strain (AID 147);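 also: 0% = growth of vehicle-treated control cultures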; details: S. cerevisiae rad52 mutant growth inhibition, stronger effect = higher value
# Procedure, shortened: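 Genetically altered yeast (DNA damage repair defect) treated with compound; inhibition calculated relative to vehicle.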
# [2] = NCI Yeast Anticancer Drug Screen. Data for the wt1 strain (AID 149);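 also: 0% = growth of vehicle-treated wt1 cultures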; details: S. cerevisiae wt1 strain (SPY 50644) growth inhibition, stronger effect = higher value
# Procedure, shortened: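 Using yeast strain wt1, compound-induced growth inhibition was determined against vehicle-treated cultures.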
# [3] = NCI Yeast Anticancer Drug Screen. Data for the rad50EPP+ strain (AID 151);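 also: 0% = growth of vehicle-treated control cultures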; details: S. cerevisiae rad50 mutant strain, stronger effect = higher value
# Procedure, shortened: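 Strain rad50EPP+; compound exposure; % growth inhibition vs vehicle.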
# [4] = NCI Yeast Anticancer Drug Screen. Data for the mgt1 strain (AID 153); details: S. cerevisiae mgt1 mutant growth inhibition, stronger effect = higher value
# Procedure, shortened: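 Read-out: yeast growth inhibition vs vehicle control. Strain mgt1, drawn from a panel altered in DNA damage repair or cell cycle control.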
# [5] = NCI Yeast Anticancer Drug Screen. Data for the rad50 strain (AID 155);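 also: 0% = growth of vehicle-only cultures of the same strain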; details: S. cerevisiae rad50 strain growth inhibition, stronger effect = higher value
# Procedure, shortened: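 Relative growth inhibition (compound vs vehicle) was measured in yeast with a defined repair-gene alteration.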
# [6] = NCI Yeast Anticancer Drug Screen. Data for the mec2-1 strain (AID 157); details: S. cerevisiae mec2-1 strain, stronger effect = higher value
# Procedure, shortened: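 Cells of the genetically defined mec2-1 yeast strain are incubated with test compound. Inhibition of growth is calculated against vehicle-treated controls.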
# [7] = NCI Yeast Anticancer Drug Screen. Data for the rad14 strain (AID 159);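 also: 0% = growth of vehicle-treated control cultures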; details: S. cerevisiae rad14 strain growth inhibition, stronger effect = higher value
# Procedure, shortened: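 Screen for anticancer potential: a yeast strain altered in DNA damage repair is grown with compound, and reduced growth is quantified against vehicle controls.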
# [8] = NCI Yeast Anticancer Drug Screen. Data for the sgs1 mgt1 strain (AID 161);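 also: 0% = growth of cultures given vehicle only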; details: S. cerevisiae sgs1 mgt1 strain, stronger effect = higher value
# Procedure, shortened: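 Inhibition of yeast growth, normalised to vehicle-treated controls, is reported for a strain bearing genetic alterations in DNA damage repair.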
# [9] = NCI Yeast Anticancer Drug Screen. Data for the CLN2oe strain (AID 163);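 also: 0% = growth of vehicle-only control cultures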; details: S. cerevisiae CLN2oe strain, stronger effect = higher value
# Procedure, shortened: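 Strain altered in cell-cycle control, incubated with compound; growth compared to solvent-treated controls.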
# [10] = NCI Yeast Anticancer Drug Screen. Data for the cln2 rad14 strain (AID 165);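 also: 0% = growth equal to vehicle treated cultures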; details: S. cerevisiae cln2 rad14 strain, stronger effect = higher value
# Procedure, shortened: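 The screen exposed genetically defined yeast (cln2 rad14) to test compounds and scored growth inhibition relative to vehicle-treated controls.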
# [11] = NCI Yeast Anticancer Drug Screen. Data for the bub3 strain (AID 167); details: S. cerevisiae bub3 mutant strain, stronger effect = higher value
# Procedure, shortened: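 Screening used yeast with an engineered genetic alteration affecting cell cycle control. Compound-exposed cultures were compared with vehicle cultures, and reduced growth was taken as inhibition.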
# [12] = NCI Yeast Anticancer Drug Screen. Data for the mlh1 strain (AID 171);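 also: 0% = growth of vehicle-treated control cultures of the same strain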; details: S. cerevisiae mlh1 strain growth inhibition, stronger effect = higher value
# Procedure, shortened: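 Yeast screen: mutant strain plus compound, growth scored against vehicle control wells.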
# [13] = NCI Yeast Anticancer Drug Screen. Data for the sgs1 strain (AID 173);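 also: 0% = growth of vehicle-only control cultures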; details: S. cerevisiae sgs1 mutant, stronger effect = higher value
# Procedure, shortened: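 Inhibition of yeast growth served as the measure. The mutant strain was treated with each compound, and growth was normalised to cultures receiving vehicle alone.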
# [14] = NCI Yeast Anticancer Drug Screen. Data for the mlh1 rad18 strain (AID 175); details: S. cerevisiae mlh1 rad18 strain growth inhibition, stronger effect = higher value
# Procedure, shortened: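 Compound-treated yeast growth, normalised to vehicle controls. Strain bears defined DNA repair mutations.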
# [15] = NCI Yeast Anticancer Drug Screen. Data for the rad18 strain (AID 177); details: S. cerevisiae rad18 mutant growth inhibition, stronger effect = higher value
# Procedure, shortened: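 Inhibition values reflect reduced yeast growth compared with vehicle-treated controls, using a strain engineered with a DNA damage repair defect.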
# [16] = at 5.0 µM (retest, dose inferred, filed as 0.5)
# [17] = at 50.0 µM (retest, dose inferred, filed as 5.0)
smiles,measurement,setting,value
CCC1(O)C(=O)OCc2c1cc1n(c2=O)Cc2c-1nc1ccccc1c2OC (configuration not stated),growth inhibition,[1]; at 1.2 µM,80% (active)
same,growth inhibition,[1]; at 3.7 µM,90% (active)
same,growth inhibition,[1]; at 11.0 µM,93% (active)
same,growth inhibition,[1]; at 33.0 µM,93% (active)
same,growth inhibition,[1]; at 100.0 µM,90% (active)
same,growth inhibition,[2]; at 1.2 µM,11%
same,growth inhibition,[2]; at 3.7 µM,12%
same,growth inhibition,[2]; at 11.0 µM,13%
same,growth inhibition,[2]; at 33.0 µM,12%
same,growth inhibition,[2]; at 100.0 µM,11%
same,growth inhibition,[3]; at 1.2 µM,15%
same,growth inhibition,[3]; at 3.7 µM,28%
same,growth inhibition,[3]; at 11.0 µM,10%
same,growth inhibition,[3]; at 33.0 µM,22%
same,growth inhibition,[3]; at 100.0 µM,27%
same,growth inhibition,[4]; at 1.2 µM,-1%
same,growth inhibition,[4]; at 3.7 µM,10%
same,growth inhibition,[4]; at 11.0 µM,4%
same,growth inhibition,[4]; at 33.0 µM,8%
same,growth inhibition,[4]; at 100.0 µM,-10%
same,growth inhibition,[5]; at 1.2 µM,85% (active)
same,growth inhibition,[5]; at 3.7 µM,93% (active)
same,growth inhibition,[5]; [16],94% (active)
same,growth inhibition,[5]; at 11.0 µM,94% (active)
same,growth inhibition,[5]; at 33.0 µM,94% (active)
same,growth inhibition,[5]; [17],90% (active)
same,growth inhibition,[5]; at 50.0 µM,71.2% (active)
same,growth inhibition,[5]; at 100.0 µM,93% (active)
same,growth inhibition,[6]; at 1.2 µM,1%
same,growth inhibition,[6]; at 3.7 µM,13%
same,growth inhibition,[6]; [16],54%
same,growth inhibition,[6]; at 11.0 µM,28%
same,growth inhibition,[6]; at 33.0 µM,41%
same,growth inhibition,[6]; [17],62%
same,growth inhibition,[6]; at 50.0 µM,33.1%
same,growth inhibition,[6]; at 100.0 µM,43%
same,growth inhibition,[7]; at 1.2 µM,6%
same,growth inhibition,[7]; at 3.7 µM,17%
same,growth inhibition,[7]; at 11.0 µM,15%
same,growth inhibition,[7]; at 33.0 µM,20%
same,growth inhibition,[7]; at 100.0 µM,15%
same,growth inhibition,[8]; [16],31%
same,growth inhibition,[8]; [17],33%
same,growth inhibition,[8]; at 50.0 µM,-13.6%
same,growth inhibition,[9]; at 1.2 µM,-8%
same,growth inhibition,[9]; at 3.7 µM,8%
same,growth inhibition,[9]; at 11.0 µM,16%
same,growth inhibition,[9]; at 33.0 µM,24%
same,growth inhibition,[9]; at 100.0 µM,27%
same,growth inhibition,[10]; [16],19%
same,growth inhibition,[10]; [17],18%
same,growth inhibition,[10]; at 50.0 µM,2.7%
same,growth inhibition,[11]; at 1.2 µM,-10%
same,growth inhibition,[11]; at 3.7 µM,-1%
same,growth inhibition,[11]; [16],6%
same,growth inhibition,[11]; at 11.0 µM,0%
same,growth inhibition,[11]; at 33.0 µM,0%
same,growth inhibition,[11]; [17],11%
same,growth inhibition,[11]; at 50.0 µM,-41.5%
same,growth inhibition,[11]; at 100.0 µM,-13%
same,growth inhibition,[12]; at 1.2 µM,7%
same,growth inhibition,[12]; at 3.7 µM,19%
same,growth inhibition,[12]; at 11.0 µM,22%
same,growth inhibition,[12]; at 33.0 µM,20%
same,growth inhibition,[12]; at 100.0 µM,8%
same,growth inhibition,[13]; at 1.2 µM,12%
same,growth inhibition,[13]; at 3.7 µM,18%
same,growth inhibition,[13]; at 11.0 µM,20%
same,growth inhibition,[13]; at 33.0 µM,25%
same,growth inhibition,[13]; at 100.0 µM,8%
same,growth inhibition,[14]; [16],43%
same,growth inhibition,[14]; [17],33%
same,growth inhibition,[15]; at 1.2 µM,1%
same,growth inhibition,[15]; at 3.7 µM,-4%
same,growth inhibition,[15]; at 11.0 µM,5%
same,growth inhibition,[15]; at 33.0 µM,1%
same,growth inhibition,[15]; at 100.0 µM,1%
